Usually AC50 stands for the concentration giving half of the maximal activity seen.

The record followed here is PubChem BioAssay (EPA / NIEHS).

Structures are written as SMILES. The source made the active and inactive calls. Rule for the calls: active = hit-call score of the fitted dose curve at least 0.9, where 1 is the maximum; inactive = score below 0.9.

Experiment [1] deals with Transcription factor E2F1 (Homo sapiens) (UniProt Q01094). Nature of the experiment: ATG_E2F_CIS: Attagene CIS-FACTORIAL HepG2 Assay for human E2F Transcription Factor 1 (AID 2282935). The note with it: HepG2 Attagene cis-reporter, E2F reporter RNA transcripts; actives raise or lower the signal. A digest of the protocol:
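Transient MRTU transfection of HepG2; 24 h compound exposure; RNA → oligo(dT) RT → PCR → FAM label → HpaI cut → CE fluorescence. Gain/loss of signal fit against DMSO.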

Experiment [2] is described as follows: ATG_E_Box_CIS: Attagene CIS-FACTORIAL HepG2 Assay for human Enhancer Box (E-box) (AID 2282936). The note with it: HepG2 E-box cis-reporter transcription, actives raise or lower the signal. The essentials: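 Transiently transfected HepG2, endogenous TF-driven reporters, 24 h dosing. Readout: RT-PCR plus capillary electrophoresis of fluorescent reporter fragments. Gain or loss of signal fitted bidirectionally against DMSO baseline.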

Experiment [3] can be described thus: ATG_EGR_CIS: Attagene CIS-FACTORIAL HepG2 Assay for human Early Growth Response 1 (EGR1) (AID 2282938). The conditions noted are these: HepG2 Attagene CIS-FACTORIAL EGR reporter mRNA; actives raise or lower the signal. A digest of the protocol: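 Activity is taken as induction or loss of reporter mRNA versus DMSO, fitted bidirectionally. Transcripts from cis-regulated reporter units in transiently transfected HepG2 were measured after 24 h by RT-PCR with capillary electrophoresis.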

Experiment [4] in a line: ATG_M_19_CIS: Attagene CIS-FACTORIAL HepG2 Assay for M19 Transcription Factor (Internal Marker) (AID 2282939). The conditions noted are these: HepG2 Attagene CIS-FACTORIAL M19 internal marker reporter; actives raise or lower the signal. A digest of the protocol: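 Following a 24 h exposure, RNA from transfected HepG2 cells was reverse-transcribed, PCR-amplified with reporter-specific primers, end-labelled with 6-FAM and HpaI-digested before capillary separation. Values represent gain or loss versus DMSO.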

The nature of experiment [5]: ATG_ERE_CIS: Attagene CIS-FACTORIAL HepG2 Assay for Estrogen Response Element (ERE) (AID 2282940). The note with it: HepG2 ERE cis-reporter, Attagene RNA transcript; actives raise or lower the signal. A digest of the protocol: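 HepG2, transient cis-reporter units, 24 h exposure. RNA isolated, oligo(dT) RT, reporter-specific PCR, FAM extension, HpaI cut, CE detection. Gain/loss-of-signal vs DMSO.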

The nature of experiment [6]: ATG_Ets_CIS: Attagene CIS-FACTORIAL HepG2 Assay for human Erythroblast Transformation Specific (ETS) (AID 2282941). The note with it: HepG2 ETS cis-reporter transcription, actives raise or lower the signal. A digest of the protocol:
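RT-PCR/capillary electrophoresis fluorescence read-out of reporter mRNA; HepG2 transient multi-reporter transfection; 24 h compound exposure; gain or loss of signal fitted bidirectionally relative to DMSO.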

The target of experiment [7] is Hepatocyte nuclear factor 3-beta (Homo sapiens) (UniProt Q9Y261). Nature of the experiment: ATG_FoxA2_CIS: Attagene CIS-FACTORIAL HepG2 Assay for human Forkhead box A2 (FOXA2) (AID 2282942). The note with it: HepG2 cis-reporter transcription factor activity, 24 h; actives raise or lower the signal. A digest of the protocol: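 Reporter transcript induction is measured by fluorescence after capillary electrophoresis of RT-PCR products from HepG2 cells exposed 24 h. Cis-regulated reporter units report endogenous factor activity; curves fitted both directions against DMSO.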

The nature of experiment [8]: ATG_FoxO_CIS: Attagene CIS-FACTORIAL HepG2 Assay for human Forkhead box O (FoxO) (AID 2282943). The conditions noted are these: HepG2 Attagene cis-reporter, FoxO element, mRNA; actives raise or lower the signal. The essentials: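 Read-out: fluorescence of 6-FAM-labelled reporter cDNA fragments resolved by capillary electrophoresis. Transiently transfected HepG2 cells were dosed for 24 h; activity fitted in both directions relative to DMSO controls.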

Experiment [9] in a line: ATG_GATA_CIS: Attagene CIS-FACTORIAL HepG2 Assay for human GATA Binding Protein (AID 2282944). The conditions noted are these: HepG2 GATA cis-element reporter, Attagene multiplex mRNA; actives raise or lower the signal. The essentials: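 DMSO serves as negative control and baseline for bidirectional fitting of reporter mRNA changes. HepG2 cells bearing transiently transfected cis-promoter reporters were exposed 24 h; transcripts detected via RT-PCR and capillary electrophoresis.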

Experiment [10] in a line: ATG_GLI_CIS: Attagene CIS-FACTORIAL HepG2 Assay for human Zinc Finger Protein GLI1 (AID 2282945). The note with it: HepG2, Attagene cis-factorial reporter mRNA, GLI element; actives raise or lower the signal. The essentials:
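Transiently transfected HepG2 cells report endogenous transcription factor activity via cis-element-driven reporter units. After 24 h compound exposure, reporter mRNA was measured by RT-PCR with capillary electrophoresis; bidirectional fitting against DMSO baseline.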

A short description of experiment [11]: ATG_ISRE_CIS: Attagene CIS-FACTORIAL HepG2 Assay for human Interferon Regulatory Factor 1 (IRF1) binding to an Interferon-Stimulated Response Element (ISRE) (AID 2282948). The conditions noted are these: HepG2 ISRE cis-reporter (Attagene), mRNA transcription readout; actives raise or lower the signal. The essentials:
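Read-out: fluorescent RT-PCR products resolved by capillary electrophoresis, reporting endogenous transcription factor activity via ISRE-driven reporter mRNA in transfected HepG2 cells dosed for 24 h; gain or loss fitted relative to DMSO.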

A short description of experiment [12]: ATG_M_32_CIS: Attagene CIS-FACTORIAL HepG2 Assay for M32 Transcription Factor (Internal Marker) (AID 2282949).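 Note: background control marker of the multiplexed CIS panel rather than a real target.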 The conditions noted are these: HepG2 Attagene cis-factorial M32 reporter, mRNA; actives raise or lower the signal. The essentials: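 Using DMSO as baseline, bidirectional curve fits were applied to reporter mRNA signals. These came from transiently transfected HepG2 cells exposed for 24 h, with RNA analysed by RT-PCR, FAM primer extension, HpaI digestion and CE.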

A short description of experiment [13]: ATG_M_06_CIS: Attagene CIS-FACTORIAL HepG2 Assay for M06 Transcription Factor (Internal Marker) (AID 2282950). The conditions noted are these: HepG2 Attagene CIS-FACTORIAL M06 internal marker reporter; actives raise or lower the signal. A digest of the protocol:
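Fluorescence-labelled RT-PCR products from cis-promoter reporter units, cut with HpaI and resolved by capillary electrophoresis, give the signal. Cells are human HepG2, dosed for 24 h. Serves as background control, fitted relative to DMSO.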

The target in experiment [14] is Hypoxia-inducible factor 1-alpha (Homo sapiens) (UniProt Q16665). Nature of the experiment: ATG_HIF1a_CIS: Attagene CIS-FACTORIAL HepG2 Assay for human Hypoxia Inducible Factor 1 (HIF1A) (AID 2282951). The conditions noted are these: HepG2 Attagene cis-factorial HIF1a reporter transcription; actives raise or lower the signal. A digest of the protocol: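 Fluorescence intensity of capillary-separated, 6-FAM-labelled reporter amplicons gives mRNA induction in HepG2 cells carrying transfected cis-promoter reporter units; cells exposed 24 h, responses fitted up or down from DMSO.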

Experiment [15] concerns the target Hepatocyte nuclear factor 6 (Homo sapiens) (UniProt Q9UBC0). The experiment can be described thus: ATG_HNF6_CIS: Attagene CIS-FACTORIAL HepG2 Assay for human Hepatocyte Nuclear Factor 6 (HNF6) (AID 2282952). The conditions noted are these: HepG2 Attagene cis-factorial HNF6 reporter transcription; actives raise or lower the signal. A digest of the protocol: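 First, HepG2 cells were transfected with the multiplexed cis reporter library and dosed with chemical for 24 h. Next, RNA was reverse-transcribed, PCR-amplified and fluorescently labelled. Finally, HpaI-digested fragments were read by capillary electrophoresis.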

Experiment [16] has as its target Heat shock factor protein 1 (Homo sapiens) (UniProt Q00613). Nature of the experiment: ATG_HSE_CIS: Attagene CIS-FACTORIAL HepG2 Assay for human Heat Shock Transcription Factor 1 (HSE) (AID 2282953). The note with it: HepG2 HSE cis-reporter, Attagene RNA transcription; actives raise or lower the signal. A digest of the protocol:
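After a 24 h incubation with test chemical, transfected HepG2 cells were harvested for RNA; reporter transcripts were measured by RT-PCR and capillary electrophoresis. Values reflect gain or loss of signal relative to DMSO.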

The nature of experiment [17]: ATG_MRE_CIS: Attagene CIS-FACTORIAL HepG2 Assay for human Metal Responsive Element (MRE) (AID 2282954). The note with it: HepG2 MRE cis-reporter transcription, Attagene multiplex; actives raise or lower the signal. The essentials:
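RT-PCR/capillary electrophoresis readout of reporter mRNA, 24 h post-dosing, in HepG2 cells transfected with multiplexed cis-regulated reporter constructs. Gain or loss of signal fitted bidirectionally against DMSO baseline.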

For experiment [18], the target named is Bile acid receptor (Homo sapiens) (UniProt Q96RI1). The experiment can be described thus: ATG_IR1_CIS: Attagene CIS-FACTORIAL HepG2 Assay for human Nuclear Receptor Subfamily 1 Group H Member 4 (NR1H4), IR1 submotif (AID 2282946). The conditions noted are these: IR1 reporter transcription, actives raise or lower the signal. The essentials:
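Fluorescence of capillary-separated, HpaI-digested RT-PCR reporter products gave IR1-element mRNA induction in HepG2 cells 24 h after dosing. Endogenous transcription factors drove the cis-regulated reporters; activity was fitted bidirectionally against DMSO.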

A short description of experiment [19]: ATG_GRE_CIS: Attagene CIS-FACTORIAL HepG2 Assay for human Glucocorticoid Response Elements (GRE) (AID 2282947). The conditions noted are these: HepG2 GRE cis-reporter, Attagene multiplex mRNA; actives raise or lower the signal. A digest of the protocol: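 Read-out: fluorescent reporter-transcript fragments separated by capillary electrophoresis after RT-PCR. Transiently transfected HepG2 cells carrying cis-element-driven reporter units were dosed for 24 h; gain or loss of signal fitted against DMSO control.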

Sequence of Hepatocyte nuclear factor 3-beta (Homo sapiens) (Q9Y261 whole entry, looked up): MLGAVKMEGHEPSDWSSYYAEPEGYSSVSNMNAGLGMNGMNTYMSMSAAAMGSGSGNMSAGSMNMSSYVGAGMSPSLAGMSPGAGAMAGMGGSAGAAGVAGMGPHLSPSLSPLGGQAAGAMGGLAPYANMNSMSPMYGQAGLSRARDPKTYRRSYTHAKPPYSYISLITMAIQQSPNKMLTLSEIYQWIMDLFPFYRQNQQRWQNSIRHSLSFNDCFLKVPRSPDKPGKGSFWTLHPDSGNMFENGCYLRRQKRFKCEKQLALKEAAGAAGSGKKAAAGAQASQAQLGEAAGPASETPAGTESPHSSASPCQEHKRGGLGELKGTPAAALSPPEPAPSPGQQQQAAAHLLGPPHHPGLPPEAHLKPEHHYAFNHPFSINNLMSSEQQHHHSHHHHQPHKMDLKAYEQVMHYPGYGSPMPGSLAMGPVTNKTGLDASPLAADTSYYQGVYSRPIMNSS
Sequence of Hepatocyte nuclear factor 6 (Homo sapiens) (Q9UBC0 whole entry, looked up, the tested form may be a part): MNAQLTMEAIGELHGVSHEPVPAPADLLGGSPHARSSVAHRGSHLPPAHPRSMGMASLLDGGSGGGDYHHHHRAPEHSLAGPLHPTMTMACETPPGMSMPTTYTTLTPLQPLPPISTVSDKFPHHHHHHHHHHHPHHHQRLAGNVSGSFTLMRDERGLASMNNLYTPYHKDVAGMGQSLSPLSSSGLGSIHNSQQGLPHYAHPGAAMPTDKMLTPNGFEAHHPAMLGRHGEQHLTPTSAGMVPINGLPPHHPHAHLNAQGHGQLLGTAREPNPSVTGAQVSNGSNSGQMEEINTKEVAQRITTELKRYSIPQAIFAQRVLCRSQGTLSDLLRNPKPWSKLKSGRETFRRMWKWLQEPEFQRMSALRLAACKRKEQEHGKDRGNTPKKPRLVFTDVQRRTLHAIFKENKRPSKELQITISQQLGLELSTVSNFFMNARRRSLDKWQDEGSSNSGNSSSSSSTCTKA
Sequence of Heat shock factor protein 1 (Homo sapiens) (Q00613 whole entry, looked up): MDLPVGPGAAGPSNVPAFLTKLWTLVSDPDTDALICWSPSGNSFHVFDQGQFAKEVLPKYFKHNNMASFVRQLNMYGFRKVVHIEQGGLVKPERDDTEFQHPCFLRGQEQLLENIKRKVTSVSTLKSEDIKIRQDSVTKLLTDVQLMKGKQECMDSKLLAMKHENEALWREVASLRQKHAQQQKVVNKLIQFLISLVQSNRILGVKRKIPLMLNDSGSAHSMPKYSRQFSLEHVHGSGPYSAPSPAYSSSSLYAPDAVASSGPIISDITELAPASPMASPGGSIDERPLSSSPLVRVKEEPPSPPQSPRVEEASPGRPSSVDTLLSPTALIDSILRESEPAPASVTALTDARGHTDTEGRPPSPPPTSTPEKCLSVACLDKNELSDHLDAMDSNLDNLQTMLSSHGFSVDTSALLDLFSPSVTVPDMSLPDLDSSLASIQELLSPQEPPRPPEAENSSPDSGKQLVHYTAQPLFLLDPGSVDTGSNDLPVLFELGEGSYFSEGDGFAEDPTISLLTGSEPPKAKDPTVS
Sequence of Hypoxia-inducible factor 1-alpha (Homo sapiens) (Q16665 whole entry, looked up): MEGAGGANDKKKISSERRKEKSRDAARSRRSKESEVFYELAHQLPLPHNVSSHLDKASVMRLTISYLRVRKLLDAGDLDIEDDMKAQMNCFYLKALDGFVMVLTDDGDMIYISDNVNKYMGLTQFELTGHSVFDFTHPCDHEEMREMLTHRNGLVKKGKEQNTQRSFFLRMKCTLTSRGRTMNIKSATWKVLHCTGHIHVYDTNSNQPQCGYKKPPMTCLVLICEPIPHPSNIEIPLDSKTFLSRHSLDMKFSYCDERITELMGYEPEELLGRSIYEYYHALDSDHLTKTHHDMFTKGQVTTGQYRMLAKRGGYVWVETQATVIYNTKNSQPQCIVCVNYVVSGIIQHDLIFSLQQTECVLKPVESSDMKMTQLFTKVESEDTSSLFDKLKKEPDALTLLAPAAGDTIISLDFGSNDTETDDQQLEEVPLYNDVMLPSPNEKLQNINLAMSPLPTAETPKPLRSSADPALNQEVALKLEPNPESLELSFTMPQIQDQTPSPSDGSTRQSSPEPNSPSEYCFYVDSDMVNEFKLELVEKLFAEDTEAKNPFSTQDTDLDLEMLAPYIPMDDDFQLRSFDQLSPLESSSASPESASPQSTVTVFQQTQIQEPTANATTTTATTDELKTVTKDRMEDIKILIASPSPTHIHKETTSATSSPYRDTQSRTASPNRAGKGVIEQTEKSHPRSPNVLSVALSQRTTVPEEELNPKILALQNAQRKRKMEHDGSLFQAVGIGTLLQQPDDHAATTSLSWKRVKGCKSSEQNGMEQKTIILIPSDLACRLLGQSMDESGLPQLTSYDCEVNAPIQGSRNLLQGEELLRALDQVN
Sequence of Transcription factor E2F1 (Homo sapiens) (Q01094 whole entry, looked up): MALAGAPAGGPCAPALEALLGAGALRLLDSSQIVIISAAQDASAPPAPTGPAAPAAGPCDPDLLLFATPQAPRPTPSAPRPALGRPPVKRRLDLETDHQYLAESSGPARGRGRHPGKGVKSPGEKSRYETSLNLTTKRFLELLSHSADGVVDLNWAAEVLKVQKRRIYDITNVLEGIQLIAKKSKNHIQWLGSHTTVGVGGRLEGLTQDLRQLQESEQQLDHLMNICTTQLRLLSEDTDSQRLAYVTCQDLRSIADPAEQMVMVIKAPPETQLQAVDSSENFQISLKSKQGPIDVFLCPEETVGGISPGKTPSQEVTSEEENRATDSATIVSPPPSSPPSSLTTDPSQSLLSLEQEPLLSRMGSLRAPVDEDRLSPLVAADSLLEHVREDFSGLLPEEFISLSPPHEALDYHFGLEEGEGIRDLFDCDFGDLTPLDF
Sequence of Bile acid receptor (Homo sapiens) (Q96RI1 whole entry, looked up): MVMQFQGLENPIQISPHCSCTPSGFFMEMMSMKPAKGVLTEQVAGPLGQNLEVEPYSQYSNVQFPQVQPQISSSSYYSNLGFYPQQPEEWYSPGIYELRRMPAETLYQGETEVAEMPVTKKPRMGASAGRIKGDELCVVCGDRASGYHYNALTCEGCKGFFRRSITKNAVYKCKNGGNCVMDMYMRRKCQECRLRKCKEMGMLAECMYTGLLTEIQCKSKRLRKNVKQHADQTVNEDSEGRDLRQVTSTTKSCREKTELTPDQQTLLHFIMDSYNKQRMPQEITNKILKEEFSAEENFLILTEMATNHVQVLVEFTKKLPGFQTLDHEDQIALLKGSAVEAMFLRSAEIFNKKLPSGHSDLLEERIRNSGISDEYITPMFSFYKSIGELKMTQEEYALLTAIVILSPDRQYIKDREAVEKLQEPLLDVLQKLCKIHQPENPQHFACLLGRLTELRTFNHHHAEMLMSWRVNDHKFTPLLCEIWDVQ

On to `CCCC(=NOCC)C1=C(O)CC(CC(C)SCC)CC1=O` (stereo not drawn), for which the call in [1], in experiment [2], in [3], in experiment [4], in experiment [5] and in [6] was inactive. Besides, the compound was called inactive in experiment [7], in experiment [8], in experiment [9], in experiment [10], in [11] and in [12]. The call in experiment [13], in experiment [14], in experiment [15], in experiment [16] and in experiment [17] was inactive.
For `N#Cc1c[nH]cc1-c1cccc2c1OC(F)(F)O2`, the compound was classed as inactive in [1], in experiment [2], in [3], in experiment [4], in [7] and in experiment [8]. Further, the result in experiment [9], in experiment [10], in experiment [11], in experiment [12], in [13] and in experiment [14] was inactive. For the same compound, the outcome in experiment [15] was inactive. In addition, the AC50 in experiment [5] is 5.84 µM (active); in experiment [6] it was 29 µM (active); in experiment [17], 8.67 µM (active).
As to `CSC(=O)c1c(C(F)F)nc(C(F)(F)F)c(C(=O)SC)c1CC(C)C`, the outcome in experiment [1], in [2], in experiment [3], in experiment [4], in [6] and in experiment [7] was inactive. The compound was classed as inactive in [8], in [9], in experiment [10], in [11], in [12] and in [13]. The compound was classed as inactive in experiment [14], in [15] and in [17]. Also, the AC50 in experiment [5] is 3.83 µM (active).
As for `COC(=O)NS(=O)(=O)c1ccc(N)cc1`, the compound was called inactive in experiment [1], in [2], in experiment [3], in [4], in experiment [5] and in [6]. Further, the compound was called inactive in [7], in [8], in [9], in experiment [10], in experiment [11] and in experiment [12]. Besides, the compound was classed as inactive in experiment [13], in experiment [14] and in experiment [15].
As for `CCOc1nc(F)cc2nc(S(=O)(=O)Nc3c(Cl)cccc3Cl)nn12`, the result in experiment [1], in experiment [2], in experiment [3], in experiment [4], in experiment [5] and in experiment [6] was inactive. Besides, the outcome in experiment [7], in [8], in experiment [9], in experiment [10], in experiment [18] and in experiment [11] was inactive. Also, the outcome in experiment [12], in experiment [13], in experiment [14], in experiment [15] and in experiment [16] was inactive.
Take `CC1(C)CCC(=Cc2ccc(Cl)cc2)C1(O)Cn1cncn1` (stereo not drawn): the compound was classed as inactive in experiment [1], in [2], in [3], in experiment [4], in experiment [5] and in [6]. Further, the compound was called inactive in experiment [7], in experiment [8], in experiment [9], in experiment [10], in [19] and in [11]. Also, the result in experiment [12], in experiment [13], in experiment [14], in [15] and in experiment [16] was inactive.
